# Pf apPOL block: Pf-apPOL inhibitors, biochemical, fluorescence; Plasmodium falciparum apicoplast DNA polymerase (apPOL); Recombinant Pf-apPOL, molecular beacon fluorescence, 1.5 h; inhibition, % at 10 µM; actives 0.25% (n = 210,000)
# mHTT CaM bind: mutant huntingtin-calmodulin interaction inhibitors – biochemical, AlphaScreen, primary screen. AlphaScreen His-mHTT/GST-CaM binding, luminescence. P42858. actives 3.6% (n = 190,000). inhibition, % at 15 µM;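 note: 0% = both proteins with DMSO and 100% = one protein alone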
# * = called active by the depositor; . = not tested or not shown; ! = not active in a repeat. Only a selection was taken, and hits are over-represented in it overall. Cut-off read from the data, not from the text of the source: active = inhibition above about 50%; inactive = the rest.
SMILES,Pf apPOL block,mHTT CaM bind
COc1ccc(C2/C=C\CN(C(=O)Nc3ccccc3-c3ccccc3)CC(=O)N2Cc2ccc(F)cc2)cc1 (stereo unspecified),-1,60*
CCn1c(/C=C/c2ccc([N+](=O)[O-])cc2)nc2ccccc2c1=O,-2,-5
Cc1ccc(NC(=O)CCCn2nc(C)c([N+](=O)[O-])c2C)cc1C,-12,2
COc1cccc(C2CC(c3ccc(I)cc3)Nc3ncnn32)c1OC (stereo unspecified),-4,34
Fc1ccc(C2Nc3c(Cl)cccc3C3C=CCC32)cc1 (stereo unspecified),0,37
CNC(=O)c1cc2cc(Br)ccc2oc1=O,-1,-1
Cc1noc(C)c1C(=O)N1CCCC1c1ccccc1F (stereo unspecified),-7,1
CN1c2cc(Cl)ccc2C(=O)NC12CCN(C(=O)NCc1cccc(F)c1)CC2,0,1
COc1ccc(C2C=C(c3ccc(I)cc3)Nc3nnnn32)cc1OC (stereo unspecified),-4,4
Nc1sc(SCC(=O)NCc2ccc(F)cc2)nc1-c1ccccc1,-3,91*
O=C(CSc1n[nH]c(-c2ccncc2)n1)c1ccc(O)c(O)c1,-1,84*!
COc1ccc(CNC(=O)c2ncn[nH]2)cc1,-6,87*
Cc1ccccc1CC(=O)N1CCN(c2cc(-c3cccnc3)[nH]n2)CC1,-2,-6
O=S(=O)(NCC(c1ccsc1)N1CCOCC1)c1cccs1 (stereo unspecified),-3,-23
COCc1cc(C(C)(C)C)c(O)c(O)c1C(C)(C)C,-2,62*
CC(=O)Nc1cccc2c(C(=O)NC(C)c3ccc(C)cc3C)ccnc12 (stereo unspecified),0,0
COc1ccc(/C=C/c2nc3ccccc3[nH]2)cc1,4,-5
O=C(Nc1nnc2ccccn12)c1cc(F)cc(F)c1,-11,82*
O=C(c1cccc(N2CCNC(c3ccccc3)C2)n1)N1CCN(c2ncccn2)CC1 (stereo unspecified),-5,2
Cc1ccc(C(=O)Nc2c3c(nn2C(C)(C)C)CSC3)cc1[N+](=O)[O-],4,29
Cc1ccc(CSc2nnc(-c3ccco3)n2-c2ccc3c(c2)OCCO3)cc1,-1,.
O=C(NCCCN1CCCc2ccccc21)C1CCc2nc(N3CCCCC3)ncc2C1 (stereo unspecified),-4,54*
CCOc1c(Br)cc(/C=C2\C(=O)NN(c3ccc(F)c(Cl)c3)C2=O)cc1OC,1,81*
COc1ccc(CNc2nc(-c3ccccc3)nnc2C)cc1,-5,56*
COc1ccc(/C=C2\C(=O)Nc3ccc(Br)cc32)cc1OC,-3,90*
SMILES,Pf apPOL block,mHTT CaM bind
O[C@H]1CN(Cc2cccs2)[C@@H](c2ccccc2)C[C@@H]1n1cc(C2CC2)nn1,-3,18
O=C(Nc1cccc(Cl)c1)c1ccc([N+](=O)[O-])cc1Cl,4,16
CN(C)C1=NS(=O)(=O)c2ccccc21,-2,-2
COc1ccc(-c2csc(NC(=O)c3ccc(Br)s3)n2)cc1OC,64*!,69*!
COc1ccc(OC)c(NC(=O)c2c(NC(=O)c3ccccc3F)sc3c2CCCC3)c1,-24,-4
COc1ccc(OC)c(CNc2ncnc3c2nc2n3CCCCC2)c1,-4,18
CCOc1cc2c(c([N+](=O)[O-])c1)NC(c1ccc(Cl)cc1)C1CC=CC21 (stereo unspecified),-1,41
CC(=O)N(C1=C(N2CCOCC2)C(=O)c2ccccc2C1=O)c1ccc(C(=O)O)cc1,-12,18
O=C(c1ccc2nc(-c3ccco3)c(-c3ccco3)nc2c1)N(CCO)c1ccccc1,2,67*
COc1ccc(NC(=O)CN2C(=O)C(c3ccccc3)=NC23CCC(C)CC3)cc1Cl (stereo unspecified),-7,15
NC(=O)c1cc2cc(Br)ccc2oc1=Nc1ccc(Br)cc1,1,6
Cc1ccc(/C=C2\C(=O)Nc3ccc(Br)cc32)s1,-2,34
COc1cc(C2Oc3ccc(Cl)cc3C3CC(c4ccco4)=NN32)cc(OC)c1OC (stereo unspecified),-20,63*
COc1ccccc1C(=O)NC(C)c1nc2ccccc2n1Cc1ccccc1F (stereo unspecified),-1,55*
COc1ccccc1C(Nc1cc(C)ccn1)c1ccc2cccnc2c1O (stereo unspecified),-8,99*
COc1ccc(N2CC(c3nnc(NC(=O)c4ccc(C(C)(C)C)cc4)o3)CC2=O)cc1 (stereo unspecified),-3,8
O=C(CN1CCN(c2ccc(Cl)cc2)CC1)Nc1ccc(Cl)c(C(F)(F)F)c1,-2,51*
O=C(Oc1ccc2c(c1)OC(=Cc1ccccc1)C2=O)c1ccco1,-4,4
C[C@H]1[C@@H]2C[C@H]([C@H]3CCCCN31)[C@H](OC(=O)Nc1ccc(C(F)(F)F)cc1)C2,-3,76*
COc1ccccc1C(=O)NC1CCc2[nH]c3c(C)cc(Cl)cc3c2C1 (stereo unspecified),-3,92*
CCCn1cc2c3c(cccc31)CN(C(=O)Nc1ccc(OC)cc1)CC2,0,13
Cc1cc(C)cc(NC(=O)N2CCCC(C)(C(=O)NCc3ccccc3)C2)c1 (stereo unspecified),7,-2
CCOC(=O)Nc1nc(CC(=O)NCCn2nc(-c3ccco3)ccc2=O)cs1,3,-3
O=C(C1CCCO1)N1CCC(Nc2ncnc3c2CCC3)CC1 (stereo unspecified),-6,-1
O=C(CN1CCc2ccccc2C1C(=O)N1CCCCC1)NCc1ccc(Cl)cc1 (stereo unspecified),0,18
SMILES,Pf apPOL block,mHTT CaM bind
CC(C)n1cc2cc(C(=O)NCc3ccc(N4CCOCC4)cc3)sc2c1,4,33
O=[N+]([O-])c1ccccc1CNc1ccc(F)c(Cl)c1,11,47
N#C/C(=C\c1ccc(Sc2nc3ccccc3[nH]2)o1)c1nc2ccccc2[nH]1,-6,100*
Cc1ccc(C2=N/C(=C\c3cccc(C(F)(F)F)c3)C(=O)O2)cc1[N+](=O)[O-],-2,18
O=C(Nc1nc2c(s1)CN(C(=O)COc1ccccc1)CC2)c1cnccn1,11,9
CCc1nc2cc(N3CCC(C(=O)N4CCCCCC4)CC3)cnc2nc1CC,0,13
COc1ccc(/C=C(\NC(=O)c2ccco2)C(=O)Nc2cccc(Br)c2)cc1,-2,4
CC(C)(C)c1ccc(OCC(O)CN2CCCC2)c(C(C)(C)C)c1 (stereo unspecified),2,33
Fc1ccc([C@@H]2Nc3c(F)cccc3[C@@H]3C=CC[C@@H]32)cc1,.,-11
O[C@H]1C[C@H](c2ccccc2)N(Cc2cccs2)C[C@@H]1n1cc(C2CC2)nn1,-3,74*
COc1ccc(-c2csc(Nc3cccc(O)c3)n2)cc1,-5,89*
COc1cccc(C2C=C(c3cccc(Br)c3)Nc3nnnn32)c1 (stereo unspecified),-6,-13
O=C(CN1C(=O)/C(=C/c2ccc(Cl)cc2)Sc2ccccc21)NCc1ccco1,-1,0
Cc1cnc2c(ccc3c(C)c(C)cnc32)c1C,.,100*
